CTSL1 counter = counter-screen for PFM18AAP inhibitors: inhibitors of F. hepatica cathepsin L1; recombinant F. hepatica cathepsin L1, Z-Leu-Arg-MCA fluorescence; inhibition, % at 5.96 µM; 300,000 compounds, 0.49% hits; AID 1906;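 active means inhibition above the mean of all tested compounds plus 3 SD, set per screening campaign, cut at about 17% in these data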
HNF4A DNA FP = change in binding of human HNF4 alpha to DNA; P41235; HNF4a-FITC DNA binding, fluorescence polarization, 1 h; activity change, % at 10 µM; 360,000 compounds, 0.3% hits; AID 1224865; in the data active means activity change above about 30%, passing the limit was not always enough
Rpn11 inh = Rpn11 (human) deubiquitinase inhibition. O00487. human 26S proteasome, Ub4-pepOG fluorescence polarization; 20S core pre-blocked with epoxomicin. inhibition, % at 20 µM. 360,000 compounds, 0.59% hits. AID 588493;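 active means inhibition at 20 µM, scaled to each plate's controls, above about 33%, limit read from the data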
Target sequence (O00487 whole entry, looked up): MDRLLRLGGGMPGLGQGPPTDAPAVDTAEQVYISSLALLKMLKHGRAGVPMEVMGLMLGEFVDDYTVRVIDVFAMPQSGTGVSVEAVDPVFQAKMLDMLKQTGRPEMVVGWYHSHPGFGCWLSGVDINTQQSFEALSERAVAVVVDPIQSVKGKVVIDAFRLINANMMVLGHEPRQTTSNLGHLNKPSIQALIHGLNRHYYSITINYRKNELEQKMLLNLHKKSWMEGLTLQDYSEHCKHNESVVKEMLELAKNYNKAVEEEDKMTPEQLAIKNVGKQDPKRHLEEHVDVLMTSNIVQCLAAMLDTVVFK
TPT1 inhibitor = C. albicans TPT1 enzyme inhibition; recombinant caTPT1, FP RNA substrate dephosphorylation; inhibition, % at 5 µM; 300,000 compounds, 0.81% hits; AID 1962;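 active means inhibition above the mean of all tested compounds plus 3 SD, set per screening campaign, cut at about 24% in these data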
PHOSPHO1 inh = PHOSPHO1 (human) inhibition. Q8TCT1. AID 1565. inhibition, % at 13.3 µM. recombinant PHOSPHO1, absorbance phosphatase assay. 290,000 compounds, 1.1% hits; in the data active means inhibition above about 60%
CendR NRP1 mod = alters CendR peptide binding to human NRP-1; FAM-RPARPAR peptide binding to NRP-1, fluorescence polarization; AID 602438; inhibition, % at 25 µM; O14786; 360,000 compounds, 0.85% hits;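 active means inhibition or corrected inhibition above about 18%, plus a signal ratio from 0.5 to 1.5, limit read from the data, passing the limit was not always enough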
caTPT1 confirm = TPT1 (C. albicans) inhibition, confirmation. shares compounds with TPT1 inhibitor. recombinant caTPT1, fluorescence polarization, RNase T1 coupled. inhibition, % at 5 µM. 2,400 compounds, 74% hits;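 active means inhibition above the primary screen limit, the mean inhibition of all tested compounds plus 3 SD, cut at about 25% in these data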
RNase T1 counter = blocks Aspergillus oryzae RNase T1, a TPT1 counter-screen; shares compounds with TPT1 inhibitor; RNase T1 cleavage, fluorescence polarization, 1536-well; inhibition, % at 5 µM; 2,400 compounds, 83% hits;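 active means inhibition above the solvent-only control well mean plus 3 SD, limit set per screening run, cut at about 23% in these data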;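 further: inhibitors block cleavage so intact labeled substrate keeps polarization high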
Target sequence (P00651 whole entry, looked up): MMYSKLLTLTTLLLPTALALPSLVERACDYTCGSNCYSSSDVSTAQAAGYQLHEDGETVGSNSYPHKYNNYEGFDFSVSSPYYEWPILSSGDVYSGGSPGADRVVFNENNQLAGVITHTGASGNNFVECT
Large screens that a line does not name were inactive (follow-up assays come after a bar, where shown). Hits are enriched below; roughly 3.3% of the tested compounds scored in any of these assays.

Cn1c(COc2ccc(C(=O)O)cc2)nc2ccccc21	none
C=CCN1c2ccc(Br)cc2C(=O)CS1(=O)=O	none (no result: CTSL1 counter, TPT1 inhibitor, PHOSPHO1 inh)
CC(=O)c1cccc(NS(=O)(=O)c2ccc(-c3cnc(C4CC4)o3)cc2)c1	TPT1 inhibitor 28.3 | caTPT1 confirm inactive | RNase T1 counter inactive
Cc1cnc(C(=O)OCC(=O)N2c3ccccc3NC(=O)C2(C)C)cn1	none
Cn1cccc1CNC(=O)Nc1ccc(Cl)c(Cl)c1	none
CNc1ccc(Br)cc(C(=O)/C=C/c2ccc(Cl)cc2Cl)c1=O	TPT1 inhibitor 68.9 | caTPT1 confirm 58.2 | RNase T1 counter 72.1
COc1ccccc1N(C)S(=O)(=O)c1ccc(C(=O)Nc2nc(C)c(C(C)=O)s2)cc1	none (no result: CTSL1 counter, TPT1 inhibitor, PHOSPHO1 inh)
COc1ccc(/C=C2\CCC(C3CCCC3)C2=O)c(OC)c1OC (centres undefined)	none
COc1ccc(N2C(=O)CC(C)(C)CC2=O)cc1OC	none
O=C(/C=C/N1CCOCC1)c1coc2ccccc12	TPT1 inhibitor 25.5 | caTPT1 confirm inactive | RNase T1 counter inactive
N#C/C(=C\c1coc2ccc(O)cc2c1=O)C(=O)Nc1nc2ccccc2s1	TPT1 inhibitor 28 (not shown: Rpn11 inh) | caTPT1 confirm 93 | RNase T1 counter 90
O=C1NC(=Nc2ccccc2Cl)S/C1=C\c1cccc([N+](=O)[O-])c1O	TPT1 inhibitor 28.3 (no result: PHOSPHO1 inh) | caTPT1 confirm 41.7 | RNase T1 counter 54.6
CCOc1cc(/C=C2\CCCC(C(=O)C(F)(F)F)=C2O)ccc1O	TPT1 inhibitor 36 | caTPT1 confirm 44 | RNase T1 counter 58
CN1CCc2c(sc(NC(=O)c3ccc4ccccc4c3)c2C(N)=O)C1	TPT1 inhibitor 33.5 (not shown: Rpn11 inh) | caTPT1 confirm 24.9 | RNase T1 counter 33.7
NC(=O)N/N=C/c1sc(=O)n(-c2ccccc2)c1Cl	TPT1 inhibitor 38.9 (not shown: Rpn11 inh) | caTPT1 confirm 47.2 | RNase T1 counter 66.2
Cc1cccc2[nH]c3c(N4CC=C(c5ccc(F)cc5)CC4)ncnc3c12	none
C=CCn1c(=O)/c(=C/c2ccc(O)cc2)s/c1=C(/C#N)c1nnc2n1CCCCC2	HNF4A DNA FP 80, TPT1 inhibitor 118 (not shown: Rpn11 inh) | caTPT1 confirm 119 | RNase T1 counter 116
N=C1/C(=C/c2cccn2-c2ccc([N+](=O)[O-])cc2)C(=O)N=C2SC=CN12	none
Cc1cc(C)nc(NC(=O)c2ccc(Br)cc2)n1	none
CCOC(=O)c1c(S(=O)(=O)N2CCCC(C(=O)Nc3cccc(C)n3)C2)c(C)n(C)c1C (centres undefined)	none
O=S(=O)(CC(c1ccccc1)N1CCCCC1)c1ccc(Cl)cc1 (centres undefined)	none
CN1C(=O)N(CC(=O)N2CCN(c3ncccn3)CC2)C(=O)C12CCCCC2	none (no result: CTSL1 counter, TPT1 inhibitor, PHOSPHO1 inh)
Cc1ccc(S(=O)(=O)NCc2ccc(C(=O)N3CCCC3)cc2)cc1	TPT1 inhibitor 33.2 | caTPT1 confirm inactive | RNase T1 counter inactive
CCc1ccc(C(O)c2ncc(-c3cccc(C)c3)[nH]2)cc1 (centres undefined)	none (no result: CTSL1 counter, TPT1 inhibitor, PHOSPHO1 inh)
CC(C)CC(=O)N1CCN(Cc2ccc(Cl)cc2)CC1	none
COc1cccc(/C=N/NC(N)=S)c1OCc1ccccc1Cl	none
O=C(O)C(C(O)c1ccccc1)[n+]1ccccc1 (centres undefined)	none (no result: PHOSPHO1 inh)
Cc1ccc(C)c(NC(=O)CSc2ncnc3nc[nH]c23)c1	none
N#Cc1c(NC(=O)/C=C/C(=O)O)sc2c1CCN(Cc1ccccc1)C2	TPT1 inhibitor 122.3 (not shown: Rpn11 inh) | caTPT1 confirm 60.6 | RNase T1 counter 71.7
Cc1cc(=O)[nH]c(SCC(=O)c2ccccc2)c1C#N	TPT1 inhibitor 51 | caTPT1 confirm 31 | RNase T1 counter 45
O=c1[nH]c2ccccc2nc1/C=C/c1ccc(F)cc1	HNF4A DNA FP 44.1, TPT1 inhibitor 57.0 (not shown: Rpn11 inh) | caTPT1 confirm 74.0 | RNase T1 counter 82.5

Screens from PubChem BioAssay.
